Measured values: PubChem BioAssay (EPA / NIEHS)
Results filed as inconclusive are left out. Active and inactive are the calls of the source. How the source made its calls: active means hit-call score of the fitted dose curve at least 0.9, where 1 is the maximum; inconclusive means response in the unintended direction; inactive means score below 0.9.

target: human Serotonin, 5-Hydroxytryptamine Receptor 5A (5HT5A), HTR5A (gene 3361) (UniProt P47898); assay: NVS_GPCR_h5HT5A: NovaScreen (NVS) G Protein-Coupled Receptor Assay for human Serotonin, 5-Hydroxytryptamine Receptor 5A (5HT5A) (AID 2283251)
Sequence (P47898 whole entry, looked up): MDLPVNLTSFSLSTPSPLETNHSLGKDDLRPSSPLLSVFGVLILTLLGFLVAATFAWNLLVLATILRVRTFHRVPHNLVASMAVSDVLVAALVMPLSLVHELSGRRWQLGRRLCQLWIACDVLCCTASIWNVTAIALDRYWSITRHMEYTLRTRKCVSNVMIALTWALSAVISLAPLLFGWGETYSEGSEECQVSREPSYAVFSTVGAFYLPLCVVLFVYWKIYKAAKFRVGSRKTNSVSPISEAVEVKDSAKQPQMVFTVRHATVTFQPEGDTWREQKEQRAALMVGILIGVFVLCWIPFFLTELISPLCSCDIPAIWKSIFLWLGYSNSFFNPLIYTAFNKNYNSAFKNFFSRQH
Experimental: NVS_GPCR_h5HT5A is a biochemical, single-readout assay that uses extracted gene-proteins from HEK293 in a cell-free assay. Measurements were taken 1 hour after chemical dosing in a 96-well plate.NVS_GPCR_h5HT5A is one of one assay component(s) measured or calculated from the NVS_GPCR_h5HT5A assay. It is designed to make measurements of radioligand binding, a form of binding reporter, as detected with scintillation counting signals by Filter-based radiodetection technology.Data from the assay component NVS_GPCR_h5HT5A was analyzed into 1 assay endpoint. This assay endpoint, NVS_GPCR_h5HT5A, was analyzed in the positive analysis fitting direction relative to DMSO as the negative control and baseline of activity. Using a type of binding reporter, loss-of-signal activity can be used to understand changes in the binding as they relate to the gene HTR5A. Furthermore, this assay endpoint can be referred to as a primary readout, because the performed assay has only produced 1 assay endpoint. To generalize the intended target to other relatable targets, this assay endpoint is annotated to the gpcr intended target family, where the subfamily is rhodopsin-like receptor.
Binding assays used specific radioligands (tritiated, iodinated) with non-radioactive competitive displacement ligands in agonist or antagonist protocols (as indicated) and various reference compounds and inhibitors to titrate specific binding to receptors and transporters. Most enzyme assays (CYPs, kinases, phosphatases, proteases, HDACs) used recombinant protein and specific substrates (fluorescence mostly, some colorimetric and radioactive) and inhibitors, followed by a biochemical separation of substrate and product. All assays for the biochemical HTS were initially run in duplicate at a single concentration (10 uM for CYP450 assays and 25 uM for all others). […] Each assay was run with positive and negative controls, and concurrent controls on every plate. The follow-up (secondary) screen tested active chemical-pairs in concentration series, as well as a few additional assays not tested in the primary screen, some selected negative inactives, and several cases re-run in the concentration series for confirmatory purposes.

Row | SMILES | outcome | AC50
1 | Cc1cc(Cl)ccc1OCC(=O)O | inactive | –
2 | COc1nc(C)nc(NC(=O)NS(=O)(=O)c2ccccc2CCC(F)(F)F)n1 | inactive | –
3 | CC1COC(Cn2cncn2)(c2ccc(Oc3ccc(Cl)cc3)cc2Cl)O1 (stereo not drawn) | – | 6.37 µM (active)
4 | OC(c1ccc(Cl)cc1)(c1cncnc1)c1ccccc1Cl (stereo not drawn) | inactive | –
5 | COc1ccc(C(c2ccc(OC)cc2)C(Cl)(Cl)Cl)cc1 | inactive | –
6 | CON(C)C(=O)Nc1ccc(Cl)c(Cl)c1 | – | 7.75 µM (active)
7 | CCON=C(CC)C1=C(O)CC(c2c(C)cc(C)cc2C)CC1=O (stereo not drawn) | inactive | –
8 | CCCN(CCC)c1c([N+](=O)[O-])cc(S(N)(=O)=O)cc1[N+](=O)[O-] | inactive | –
9 | Fc1ccc(Oc2ccnc3cc(Cl)cc(Cl)c23)cc1 | inactive | –
10 | CCOc1cc(Oc2ccc(C(F)(F)F)cc2Cl)ccc1[N+](=O)[O-] | inactive | –
11 | CCNc1nc(Cl)nc(NC(C)C)n1 | inactive | –
12 | C#CCOS(=O)OC1CCCCC1Oc1ccc(C(C)(C)C)cc1 (stereo not drawn) | – | 35 µM (active)
13 | O=C(Nc1ccccc1)Nc1ccnc(Cl)c1 | – | 7.13 µM (active)
